The values that follow come from PubChem BioAssay (NCATS).

Assay [1] can be described thus: qHTS Assay for Lipid Storage Modulators (AID 1519). As to activity change, negative = inhibition: % is scaled to controls: 0 for no effect and ±100 for the full control effect. Particulars: Drosophila S3 cells, BODIPY lipid droplet/cell ratio, laser cytometry, cells loaded with oleic acid. A digest of the protocol: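 Cells seeded at 5,000 per well were treated with compounds over a concentration series and loaded with oleic acid (400 uM, as added). Lipid droplet fluorescence (488 nm excitation, 500-530 nm channel) was read by laser-scanning cytometry and normalized to 20 uM Triacsin C.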
A general note: qHTS replaces the single test concentration by a dilution series.

A short description of assay [2]: Validation of Assay for Modulators of Lamin A Splicing (AID 1459; active = well fitted curve in the direction sought with a large enough effect in the signal ratio; the % refers to the signal ratio;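 also: cells exposed to compound for two days before reading; 0% is about no effect; ratio rise marks activators and ratio drop marks inhibitors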). Particulars: Lamin A splicing dual RFP/GFP fluorescence reporter; series mostly up to 9.22 µM. A digest of the protocol:
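Dual-reporter HeLa S3 line (lamin A-EGFP minigene, DsRed2) treated with compounds 48 hrs, 0.5% DMSO final. Endpoint: EGFP/DsRed2 total intensity ratio from laser-scanning microplate cytometry.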

Assay [3] has as its target DNA repair nuclease/redox regulator APEX1 (Homo sapiens) (UniProt P27695). The assay is described as follows: qHTS Validation Assay for Inhibitors of the Human Apurinic/apyrimidinic Endonuclease 1 (APE1) (AID 1705; active = well fitted curve in the direction sought with a large enough effect; an effect the other way counts as inactive or inconclusive;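 also: TAMRA fluorescence gain over two minutes as APE1 cuts a quenched THF abasic duplex; % is scaled to controls: 0 for no effect and ±100 for the full control effect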). Particulars: purified APE1 endonuclease activity, fluorescence, titration; series mostly up to 57.1 µM. A digest of the protocol: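 Substrate: 50 nM final fluorophore/quencher THF-abasic duplex. Enzyme preincubated with compounds 15 min, RT. Progress derived from fluorescence difference, third minus first kinetic read.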

Assay [4] is described as follows: Counterscreen for APE1 Inhibitors: Fluorescent Dye Displacement Validation Assay (AID 1707; active = well fitted curve in the direction sought with a large enough effect; an effect the other way counts as inactive or inconclusive;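 also: plate controls were ThO with dsDNA and no compound for no effect and ThO without dsDNA for full effect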). The conditions noted are these: fluorescent dye displacement from DNA; series mostly up to 57.1 µM. A digest of the protocol:
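Counterscreen flags promiscuous DNA binders: compounds displacing ThO from duplex DNA (abasic THF site, 50 nM) reduce 540 nm emission (480 nm excitation). ThO 250 nM final; Tris-HCl pH 7.5 with NaCl, MgCl2 and Tween-20.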

The target of assay [5] is Endonuclease 4 (Escherichia coli (strain K12)) (UniProt P0A6C1). In words: Counterscreen for APE1 Inhibitors: qHTS Validation Assay for Inhibitors of Endonuclease IV (AID 1708; active = well fitted curve in the direction sought with a large enough effect; an effect the other way counts as inactive or inconclusive; also: % is scaled to controls: 0 for no effect and ±100 for the full control effect). The conditions noted are these: E. coli endonuclease IV, DNA cleavage fluorescence; series mostly up to 57.1 µM. A digest of the protocol:
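Measured as reaction progress, the fluorescence gain between first and third kinetic reads after adding 50 nM TAMRA/BHQ-2 THF duplex to 2 nM enzyme preincubated 15 min with compound; 2 mM MgCl2, pH 7.5.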

Assay [6] in a line: qHTS for differential inhibitors of proliferation of Plasmodium falciparum line 7G8 (AID 1815; active = well fitted curve in the direction sought with a large enough effect; an effect the other way counts as inactive or inconclusive;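 also: parasite growth measured after three days of incubation; plate controls were vehicle wells for no effect and reference inhibitor wells for full effect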). The conditions noted are these: Plasmodium falciparum 7G8 proliferation inhibition; series mostly up to 28.7 µM.
A short description of assay [7]: qHTS for differential inhibitors of proliferation of Plasmodium falciparum line GB4 (AID 1816; active = well fitted curve in the direction sought with a large enough effect; an effect the other way counts as inactive or inconclusive;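 also: parasite growth measured after 72 h incubation; 0% = vehicle DMSO and -100% = reference inhibitor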). The conditions noted are these: Potency: Plasmodium falciparum GB4 proliferation inhibition; series mostly up to 28.7 µM.
Assay [8] is described as follows: qHTS for differential inhibitors of proliferation of Plasmodium falciparum line 3D7 (AID 1876; active = well fitted curve in the direction sought with a large enough effect; an effect the other way counts as inactive or inconclusive;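 also: parasite growth measured after three days of culture; 0% = vehicle wells and -100% = reference inhibitor wells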). The conditions noted are these: P. falciparum 3D7 proliferation inhibition; series mostly up to 28.7 µM.
The nature of assay [9]: qHTS for differential inhibitors of proliferation of Plasmodium falciparum line D10 (AID 1877; active = well fitted curve in the direction sought with a large enough effect; an effect the other way counts as inactive or inconclusive;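 also: parasites grown with compound for 72 h before DNA staining; plate controls were vehicle wells for no effect and reference inhibitor wells for full effect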). The conditions noted are these: series mostly up to 28.7 µM.
Assay [10] in a line: qHTS for differential inhibitors of proliferation of Plasmodium falciparum line Dd2 (AID 1882; active = well fitted curve in the direction sought with a large enough effect; an effect the other way counts as inactive or inconclusive;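 also: compound exposure of 72 h on infected erythrocytes; plate controls were DMSO vehicle for no effect and 0.29 µM artemisinin for full effect; nearly all actives have a fitted effect of over 65% in size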). The conditions noted are these: Potency: Plasmodium falciparum Dd2 proliferation inhibition; series mostly up to 28.7 µM. A digest of the protocol:
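RBC culture, 0.3% parasitemia / 2.5% Hct final; cpd added by pin tool in DMSO; 72 h, 37 C, 5% CO2; lysis buffer + SYBR Green I, o/n RT dark; FI 485/535; norm. to artemisinin 0.29 uM and DMSO.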

The nature of assay [11]: qHTS for differential inhibitors of proliferation of Plasmodium falciparum line W2 (AID 1883; active = well fitted curve in the direction sought with a large enough effect; an effect the other way counts as inactive or inconclusive;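 also: parasites grown with compound for 72 h before lysis and staining; 0% = vehicle wells and -100% = control inhibitor wells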). The conditions noted are these: Potency: Plasmodium falciparum W2 proliferation inhibition; series mostly up to 28.7 µM.
A short description of assay [12]: qHTS for differential inhibitors of proliferation of Plasmodium falciparum line HB3 (AID 1886; active = well fitted curve in the direction sought with a large enough effect; an effect the other way counts as inactive or inconclusive;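 also: parasites grown with compound for 72 h before SYBR Green readout; plate controls were vehicle for no effect and reference inhibitor for full effect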). Particulars: Potency: Plasmodium falciparum HB3 proliferation inhibition; series mostly up to 28.7 µM.
Assay [13] has as its target Ferritin light chain (Equus caballus) (UniProt P02791). In words: qHTS Validation Assay for Identification of Novel General Anesthetics (AID 2323; active = well fitted curve in the direction sought with a large enough effect; an effect the other way counts as inactive or inconclusive; also: % is scaled to controls: 0 for no effect and ±100 for the full control effect). The conditions noted are these: horse apoferritin, anesthetic-site fluorescent probe displacement; series mostly up to 76.9 µM. A digest of the protocol: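 Normalized fluorescence response, scaled between free 1-AMA and 1-AMA/apoferritin complex, fitted to a four-parameter Hill equation for concentration-effect values. Binding mix: 10 uM horse-spleen apoferritin, 50% saturated 1-AMA in PBS; read 380/535 nm after 10 min.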

The target of assay [14] is ATP-dependent DNA helicase Q1 (Homo sapiens) (UniProt P46063). In words: qHTS Validation Assay for Inhibitors of RecQ-Like Dna Helicase 1 (RECQ1) (AID 2353; active = well fitted curve in the direction sought with a large enough effect; an effect the other way counts as inactive or inconclusive;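 also: plate controls were DMSO vehicle for no effect and enzyme-free control for full effect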). The conditions noted are these: recombinant RECQ1 helicase DNA unwinding assay; series mostly up to 25.6 µM. Put shortly:
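RECQ1T1 50 nM; forked duplex (20 bp + 30-nt ss tails) 200 nM, ATP 2 mM final; pH 8.0, 2 mM MgCl2, 2.5 ug/ml poly(dI-dC); 15 min compound preincubation; discontinuous kinetic read over 2 h at RT.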

[15] abbreviates: measured here: cell count channel max response.
Setting [16] is: measured here: lipid channel max response.

“And” between values parts separate entries of the source, which are not always exact repeats. Equal values may be shown once. Records with an inconclusive call do not appear. The source made the active and inactive calls. Unless noted, calls follow the shape of the full dose curve.

Ferritin light chain (Equus caballus), sequence (P02791 2-175 limits assumed): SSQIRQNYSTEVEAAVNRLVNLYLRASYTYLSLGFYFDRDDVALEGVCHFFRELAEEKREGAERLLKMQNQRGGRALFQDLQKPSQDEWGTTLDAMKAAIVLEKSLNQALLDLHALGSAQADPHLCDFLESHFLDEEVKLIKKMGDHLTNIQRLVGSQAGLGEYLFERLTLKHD
DNA repair nuclease/redox regulator APEX1 (Homo sapiens), sequence (P27695 whole entry, looked up): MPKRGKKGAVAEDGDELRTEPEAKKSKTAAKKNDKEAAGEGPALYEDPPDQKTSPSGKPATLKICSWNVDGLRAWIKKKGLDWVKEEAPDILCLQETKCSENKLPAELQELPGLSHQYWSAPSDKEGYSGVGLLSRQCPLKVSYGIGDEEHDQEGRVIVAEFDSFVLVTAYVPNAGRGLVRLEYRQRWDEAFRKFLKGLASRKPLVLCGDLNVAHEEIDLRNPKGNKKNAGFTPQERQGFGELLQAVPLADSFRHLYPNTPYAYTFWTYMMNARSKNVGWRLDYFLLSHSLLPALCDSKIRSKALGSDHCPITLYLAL
ATP-dependent DNA helicase Q1 (Homo sapiens), sequence (P46063 whole entry, looked up): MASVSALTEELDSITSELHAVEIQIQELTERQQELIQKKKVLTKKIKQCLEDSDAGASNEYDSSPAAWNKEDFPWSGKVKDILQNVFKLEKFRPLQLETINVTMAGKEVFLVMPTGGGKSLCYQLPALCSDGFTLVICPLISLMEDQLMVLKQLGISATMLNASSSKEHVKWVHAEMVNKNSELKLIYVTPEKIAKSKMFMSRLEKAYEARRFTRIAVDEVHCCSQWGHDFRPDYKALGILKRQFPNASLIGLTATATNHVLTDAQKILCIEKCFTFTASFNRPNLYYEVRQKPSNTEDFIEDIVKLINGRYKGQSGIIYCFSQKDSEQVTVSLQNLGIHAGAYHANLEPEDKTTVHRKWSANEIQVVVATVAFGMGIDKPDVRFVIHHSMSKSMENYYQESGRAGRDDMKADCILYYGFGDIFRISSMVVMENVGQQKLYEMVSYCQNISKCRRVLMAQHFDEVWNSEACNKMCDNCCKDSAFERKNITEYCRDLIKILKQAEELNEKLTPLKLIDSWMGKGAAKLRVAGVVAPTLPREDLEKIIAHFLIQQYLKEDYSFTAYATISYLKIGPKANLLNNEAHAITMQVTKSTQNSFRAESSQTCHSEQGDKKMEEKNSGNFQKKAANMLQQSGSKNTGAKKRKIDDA

For the molecule `N#Cc1ccc2c(c1)N(CCCN1CCC(O)CC1)c1ccccc1S2`, the activity change, negative = inhibition in assay [1] (at 57.5 µM (top of the series)) is 6.36% (inactive). Further, the max response in assay [1] (setting [15]) was determined as 2.04%; in [1] (setting [16]) it was 8.33%.
On to `C=CC(C)(O)CC/C=C(\C)CCC=C(C)C` (stereo not drawn), for which, in assay [1] (at 57.5 µM (top of the series)), the activity change, negative = inhibition was 0.625% (inactive). Besides, the figures for the max response in assay [1] (setting [15]) and in assay [1] (setting [16]) were 5.67% and 8.64%, respectively.
For `N[C@H](CC(=O)O)C(=O)O`, in assay [1] (at 57.5 µM (top of the series)), the activity change, negative = inhibition was -1.19% (inactive). Further, the max response in [1] (setting [15]) was -13%; in assay [1] (setting [16]) it was -12.9%.
As for `CC(=O)N=c1sc(S(N)(=O)=O)nn1C`, the activity change, negative = inhibition in assay [1] (at 25.7 µM (top of the series)) was -5.24% (inactive); in assay [1] (at 57.5 µM (top of the series)) it was -1.51% (inactive). Also, the max response in [1] (setting [15]) was -10.9% and 5.08%; in assay [1] (setting [16]) it was -12.6% and 4.84%.
Regarding `Nc1ccc(N=Nc2ccccc2)c(N)n1`, the activity change, negative = inhibition was -0.0516% (inactive) in assay [1] (at 25.7 µM (top of the series)) and 17.8% (inactive) in [1] (at 57.5 µM (top of the series)). The max response in assay [1] (setting [15]) is -20.4% and -3.25%; in assay [1] (setting [16]), -21.4% and 16.6%.
Regarding `CC(=O)Oc1cccc(C(=O)O)c1OC(C)=O`, the activity change, negative = inhibition in assay [1] (at 57.5 µM (top of the series)) is 4.19% (inactive). For the same molecule, the values for the max response in [1] (setting [15]) and in [1] (setting [16]) were 10.5% and 12%, respectively.
Consider `CCSc1ccc2c(c1)N(CCCN1CCN(C)CC1)c1ccccc1S2`, for which the activity change, negative = inhibition in assay [1] (at 25.7 µM (top of the series)) was -4.9% (inactive). Further, the max response in assay [1] (setting [15]) is -20.1%; in assay [1] (setting [16]) it was -23.8%.
As to `O=c1[nH]c(=O)n([C@H]2C[C@H](O)[C@@H](CO)O2)cc1/C=C/Br`, the call in assay [2], in [3], in assay [4], in [5], in [8] and in [9] was inactive. The outcome in assay [13] and in assay [14] was inactive. For the same molecule, the Potency result in assay [6], in assay [7], in [10], in assay [11] and in assay [12] was “inactive” throughout.
As for `Cc1cccc(C)c1NC(=O)C1CCCCN1C` (stereo not drawn), in assay [1] (at 57.5 µM (top of the series)), the activity change, negative = inhibition was 7.8% (inactive). In addition, the max response is 19% in [1] (setting [15]) and 29.6% in assay [1] (setting [16]).
For `NCC(O)CC(=O)O` (stereo not drawn), in that order: 7.57% (inactive), 11% and 22.3%.
As for `CC(=O)Nc1ccc(OC(=O)c2ccccc2O)cc1`, the activity change, negative = inhibition in assay [1] (at 57.5 µM (top of the series)) is 5.77% (inactive). The max response in [1] (setting [15]) is 14.6%; in assay [1] (setting [16]), 24.9%.
As for `CC(C)c1nc(N(C)S(C)(=O)=O)nc(-c2ccc(F)cc2)c1/C=C/C(O)CC(O)CC(=O)O` (stereo not drawn), the activity change, negative = inhibition in assay [1] (at 57.5 µM (top of the series)) was 2.85% (inactive). Moreover, the max response in [1] (setting [15]) is 4.28%; in [1] (setting [16]), 9.26%.
